# Compound activity from PubChem BioAssay.
# L major viab: inhibitors of Leishmania major promastigote growth; 200,000 tested, 9% active; inhibition, % at 10 µM; Leishmania major promastigotes, resazurin fluorescence viability; in the data active = inhibition above about 50%;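 note: promastigotes grown with compound for 44 hours at 28 °C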
# WT yeast gro inh: growth inhibition of WT yeast, mitochondrial fusion screen; inhibition, % at 10 µM; 190,000 tested, 2.1% active; AID 1362; mitochondrial fusion phenotypic screen, WT strain; in the data active = inhibition above about 58%; tested in S. cerevisiae
# INS promoter inh: TRM-6 insulin promoter activity inhibition; TRM-6 cells (human fetal islet line), insulin promoter-eGFP reporter, imaging; reporter expression induced with tamoxifen; inhibition, % at 2 µM; 130,000 tested, 0.9% active; AID 1273;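 active = inhibition above the mean plus 3 SD, with well images judged a real hit on visual review, cut at about 60% in these data, passing the limit was not always enough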
# Insulin prom up: MIN6 insulin promoter up-regulation; MIN6 insulin promoter-GFP reporter, high-content imaging; active compounds read high; z-score at 5 µM; 190,000 tested, 0.3% active; AID 1625;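 active = z-score above 3 at 5 µM with at least 500 cells counted in the well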
# Autophagy HCS: modulators of autophagy; MEF GFP-LC3 puncta imaging; test concentration mostly 10 µM; calls only at 10 µM (by protocol); 190,000 tested, 0.98% active; AID 463193;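 active = percentage of spot-positive cells more than 3 SD above its plate mean, without a fluorescence outlier flag or 80% toxicity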;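 note: spot-positive cell cutoff set from DMSO-treated cells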
# Starred values were filed as active, the others as inactive; i = inactive; x = no result shown; + = active, no number. Most compounds without a hit are left out; they make up all but 11% or so of the library.
SMILES,L major viab,WT yeast gro inh,INS promoter inh,Insulin prom up,Autophagy HCS
C=CCn1c(C)nnc1SCC(=O)N1CCN(S(=O)(=O)c2ccccc2)CC1,x,x,x,1.2,x
Clc1ccc2oc(-c3ccccc3)cc(=NCCCN3CCOCC3)c2c1,99*,63*,-321,-1.2,i
CC(/C=C/c1cccc([N+](=O)[O-])c1)=N/NC(=O)c1cccnc1,96*,-8,11,0.05,i
CC1(C)Cc2ccccc2-c2nnc(SCC(=O)N3CCN(c4ccccc4)CC3)n21,10,61*,-33,-0.37,i
COc1ccc(CN2C(=O)CCC2(C)C(=O)NC2CCCC2)c(OC)c1 (configuration not stated),-8,4,70*,-0.15,i
CCC(C)C(NC(=O)C1CCC(C)CC1)C(=O)Nc1ccc(OC)cc1OC (configuration not stated),15,7,x,0.26,i
CCOc1cc(Cl)c(S(=O)(=O)NCc2ccccn2)cc1Cl,99*,-7,-11,-0.62,i
S=C(NCC1CCCO1)NC12CC3CC(CC(C3)C1)C2 (configuration not stated),62*,68*,19,0.42,i
CCOC(=O)c1ccccc1NC(=S)N1CCN(C2CCCCC2)CC1,48,-17,x,-0.42,i
O=C(O)c1cnc2ccccc2n1,-1,-14,85*,0.49,i
CCOc1ccccc1OCC(=O)Nc1ccc(S(=O)(=O)Nc2ncccn2)cc1,-9,-3,-12,0.4,i
CC(C)c1nnc(NC(=O)C2CCN(S(=O)(=O)c3ccc(-n4cnnn4)cc3)CC2)s1,-8,6,-87,1.2,i
Cc1ccc2nc(Cl)c3cc(C(=O)N(CCN(C)C)Cc4ccco4)sc3c2c1,65*,35,-46,-1.3,i
Cc1noc(C)c1S(=O)(=O)N1CCCC(C(=O)NCCc2ccc(Cl)cc2)C1 (configuration not stated),100*,14,8,0.43,i
Nc1nc(Cl)cc(N2CCC(c3cc(-c4ccc(Cl)cc4)n[nH]3)CC2)n1,100*,12,-7,x,i
Cc1ccc(NC(=O)NCC2CCN(Cc3cc(C)ccc3Cl)CC2)c(C)c1,25,11,x,-0.19,i
COc1cc(OC)c(C(=O)Nc2ncn[nH]2)cc1OC,3,x,-181,x,i
CCOC(=O)C1(CCCc2ccccc2)CCN(Cc2cn(CC)nc2C)CC1,84*,6,x,x,i
COC(=O)c1c(NC(=O)CN2CCC3(O)CCCCC3C2c2cc(OC)ccc2OC)sc(C)c1C (configuration not stated),44,74*,64*,-0.23,i
CCOC(=O)c1c(C)oc2c1c(CN1CCN(CCO)CC1)c(O)c1ccccc12,9,59*,18,0.91,i
CON1C(=O)C(=O)N(OC)C(C)(C)C1(C)C,-6,4,x,x,i
COc1ccc(-c2nc(Cn3c(SCc4cccc(F)c4)nc4ccncc43)c(C)o2)cc1OC,9,3,x,0.74,+
C(=N\Nc1ncnc2sc3c(c12)CCC3)/c1ccncc1,66*,-2,x,-2.1,i
Cc1ccc2ccc(C(Nc3cccc(C(F)(F)F)c3)c3cccnc3)c(O)c2n1 (configuration not stated),100*,-9,x,1.1,i
COc1ccc(CC(=O)NNC(=O)CSc2nc(C)c(C)c(=O)[nH]2)cc1,-2,6,x,x,i
SMILES,L major viab,WT yeast gro inh,INS promoter inh,Insulin prom up,Autophagy HCS
COc1cccc2cc(C(C)N(CCCN3CCOCC3)C(=S)Nc3cccc(C)c3)oc12 (configuration not stated),18,18,50,-0.39,i
O=C(c1cccc(Cl)c1)N1CCN(Cc2ccccc2F)CC1,5,2,-31,0.66,i
Cc1cc(C(C)(C)C)cc(C)c1C(=O)O,x,x,x,0.62,x
Cc1ccc(C)c(OCC(O)CN2CCC(C)CC2)c1C (configuration not stated),100*,17,x,-1.3,i
Cc1ccc(-c2ccc(/C=N/NC(N)=S)o2)cc1,x,x,x,-0.41,x
COc1ccc(NC(=O)Cc2ccccc2)cn1,-3,-6,33,-0.27,i
O=C(c1ccc(F)cc1)N1CCN2C(=O)c3ccccc3C12c1ccc(Cl)cc1 (configuration not stated),46,28,15,-1.3,i
Cc1ccc2c(c1)c1c(n2CC(O)Cn2c(C)nc3ccccc32)/C(=N\O)CCC1 (configuration not stated),58*,-13,-140,0.15,i
Cc1cc(C)cc(OC(=O)C23CCC(C)(C(=O)O2)C3(C)C)c1 (configuration not stated),-3,7,x,-0.11,i
COc1cccc(-n2nc(-c3ccnn3-c3ccc(F)cc3)c(=O)n(C)c2=O)c1,52*,-3,4,1.2,i
CC1CC(C)(C)NC(=S)N1CC(=O)NCc1ccccc1Cl (configuration not stated),77*,-5,8,-0.84,i
Oc1ccc(/C=N/N=C/c2ccc(O)cc2)cc1,-1,1,17,0.4,i
COc1ccc(NC(=O)O/N=C2/CCCc3ccc(OC)cc32)cc1,8,15,x,-0.7,i
O=C(Nc1ccon1)c1csc2c1CCCC2,78*,13,56,0.53,i
O=C(Nc1cc(C(F)(F)F)ccc1N1CCOCC1)c1ccc(Cl)nc1,100*,5,27,x,i
CS(=O)(=O)N(CC(=O)Nc1ccccc1C(=O)NCc1ccccc1)c1ccc2c(c1)OCCO2,15,-2,x,0.48,i
CC1CN(c2nc(-c3ccc(Br)cc3)nnc2-c2ccccc2)CC(C)N1 (configuration not stated),90*,38,2,x,i
CC(=O)Nc1ccc(Nc2cc(C)nc3c(-c4ccccc4)c(C)nn23)cc1,85*,25,x,-0.38,i
Cc1cc(C(F)(F)F)nn2cnnc12,-7,-4,27,-0.21,i
O=C(NC(C(=O)N/N=C/c1c2ccccc2cc2ccccc12)c1n[nH]c(=O)c2ccccc12)c1ccccc1 (configuration not stated),93*,-6,-27,-0.3,i
N=c1c2c(n(Cc3ccc(Cl)cc3)c3c1CCC3)CCC2,99*,62*,31,x,i
CCOC(=O)c1c(NC(=O)c2ccccc2C)sc2c1CC(C)(C)OC2,72*,22,x,x,i
NC(=O)c1ccsc1NC(=O)COc1ccccc1,6,14,29,0.8,i
O=C(CCCCn1c(=O)[nH]c2ccccc2c1=O)NCCc1c[nH]c2ccccc12,-1,12,30,0,i
O=C1CC(NNc2ccccc2)C(=O)N1c1ccccc1 (configuration not stated),62*,0,-45,0.07,i
CCOC(=O)c1cc([N+](=O)[O-])c([N+](=O)[O-])cc1NC(C)=O,71*,76*,-3,-1.4,i
